# Laboratory results from PubChem BioAssay.
# The source made the active and inactive calls.
# Experiments:
# [1] = system: Human papillomavirus type 1a protein E7 (residues 44-93); experiment: small molecules binding HPV E7 44-93 – biochemical, small-molecule microarray, residues 44-93, 635 nm fluorescence, primary screen (AID 1108); conditions: fluorescence 635 nm, higher = more signal;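 note: E7 fragment applied at 1 µg/mL in TBST for 1 h at 4 C; score combines spot fluorescence with its signal to noise ratio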
# [2] = hepatitis C replication reporter changes, two-sided – Huh7 cells, luciferase reporter, HCV replication inhibitor project, primary screen (AID 1109); conditions: Huh7 HCV replicon luciferase reporter, 48 h; higher = more signal;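 note: huh7 hepatoma cells harbouring a luciferase neomycin HCV replicon reporter; luciferase luminescence as measure of HCV replicon replication; test concentration not given here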
# [3] = target: Left-right determination factor 2 (Homo sapiens) (UniProt O00292); experiment: small molecules binding LEFTY2 protein – biochemical, small-molecule microarray, 635 nm fluorescence scan, primary screen (AID 1110); conditions: higher = more signal
# Left-right determination factor 2 (Homo sapiens), sequence (O00292 whole entry, looked up): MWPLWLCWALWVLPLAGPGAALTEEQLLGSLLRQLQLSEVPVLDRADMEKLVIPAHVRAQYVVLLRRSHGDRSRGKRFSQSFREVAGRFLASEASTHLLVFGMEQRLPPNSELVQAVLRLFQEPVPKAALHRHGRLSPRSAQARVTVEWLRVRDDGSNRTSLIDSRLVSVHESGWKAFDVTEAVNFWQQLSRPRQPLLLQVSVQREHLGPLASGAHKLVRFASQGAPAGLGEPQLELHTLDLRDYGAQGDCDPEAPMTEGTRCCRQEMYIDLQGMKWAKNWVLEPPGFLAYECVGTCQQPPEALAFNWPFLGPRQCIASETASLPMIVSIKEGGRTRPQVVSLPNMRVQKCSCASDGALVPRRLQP
# [4] = target: Calmodulin-1 (Homo sapiens) (UniProt P0DP23); experiment: small molecules binding calmodulin-1 with EGTA – biochemical, small-molecule microarray, Cy5-labelled CALM1, profiling panel (AID 1111); conditions: Cy5-CALM1 binding fluorescence, higher = more signal;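 note: labelled calmodulin applied in Tris saline Tween buffer holding calcium plus EGTA and DTT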
# [5] = target: Calmodulin-1 (Homo sapiens) (UniProt P0DP23); experiment: small molecules binding Ca-loaded calmodulin-1 – biochemical, small-molecule microarray, Cy5-labelled CALM1, plus calcium, artefact control for SMM control-protein annotation, profiling panel (AID 1112); conditions: Cy5-CALM1 binding fluorescence, higher = more signal;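 note: score merges spot fluorescence with signal to noise from triplicate slides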
# [6] = probe aWnt5a binding to arrayed compounds – biochemical, biotinylated probe, 635/667 nm fluorescence, primary screen (AID 1113); conditions: small-molecule microarray, higher = more signal;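 note: score merges 667 nm fluorescence intensity with signal-to-noise per printed feature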
# [7] = probe aShh binding to arrayed compounds – biochemical, biotinylated probe, 635/667 nm fluorescence, primary screen (AID 1114); conditions: small-molecule microarray, higher = more signal;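 note: probe is biotin-labelled aShh protein from a stem cell growth factor screen; measures binding of labelled protein to compounds printed on the slide; score merges feature fluorescence at 667 nm with signal-to-noise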
# [8] = probe aNog binding to arrayed compounds – biochemical, biotinylated probe, 635/667 nm fluorescence, primary screen (AID 1115); conditions: small-molecule microarray, higher = more signal;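 note: probe is biotinylated aNog protein used at 0.15 µg/mL for 1 h at 4 C; z-score combines 667 nm fluorescence of each spot with its signal to noise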
# [9] = target: Torsin-1A-interacting protein 1 (Homo sapiens) (UniProt Q5JTV8); experiment: compound microarray binding of lysate hLAP1 – cell lysate, small-molecule microarray, COS7 lysate, 635/667 nm fluorescence, primary screen (AID 1116); conditions: 635 nm fluorescence, higher = more signal
# Torsin-1A-interacting protein 1 (Homo sapiens), sequence (Q5JTV8 whole entry, looked up): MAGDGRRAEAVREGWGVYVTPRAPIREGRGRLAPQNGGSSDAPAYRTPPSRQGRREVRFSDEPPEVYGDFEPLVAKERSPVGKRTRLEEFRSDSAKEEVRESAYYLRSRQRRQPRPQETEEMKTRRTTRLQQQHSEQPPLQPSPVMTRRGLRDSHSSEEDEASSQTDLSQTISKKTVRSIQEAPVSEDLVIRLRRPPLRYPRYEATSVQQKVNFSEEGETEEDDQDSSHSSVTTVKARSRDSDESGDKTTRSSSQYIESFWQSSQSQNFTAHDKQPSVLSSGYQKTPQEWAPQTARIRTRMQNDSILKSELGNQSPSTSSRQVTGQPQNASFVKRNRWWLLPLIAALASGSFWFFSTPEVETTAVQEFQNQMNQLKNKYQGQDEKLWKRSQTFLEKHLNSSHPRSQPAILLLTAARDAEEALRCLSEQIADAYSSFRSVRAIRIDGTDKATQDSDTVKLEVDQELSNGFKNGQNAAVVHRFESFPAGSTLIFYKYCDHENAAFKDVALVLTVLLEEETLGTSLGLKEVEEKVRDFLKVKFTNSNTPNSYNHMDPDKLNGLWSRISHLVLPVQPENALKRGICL
# [10] = target: Alpha-bungarotoxin (Bungarus multicinctus) (UniProt P60615); experiment: compounds binding labelled alpha-BTX control protein – biochemical, small-molecule microarray, Alexa647 label, 635/667 nm fluorescence, artefact control for SMM control protein annotation, profiling panel (AID 1117); conditions: alpha-BTX-A647 binding fluorescence, higher = more signal
# Alpha-bungarotoxin (Bungarus multicinctus), sequence (P60615 whole entry, looked up): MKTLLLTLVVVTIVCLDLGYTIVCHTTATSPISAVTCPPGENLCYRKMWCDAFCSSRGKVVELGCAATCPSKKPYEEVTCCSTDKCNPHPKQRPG
# Albumin (Bos taurus) = Albumin (Bos taurus) (UniProt P02769); experiment: compounds binding labelled BSA control protein – biochemical, small-molecule microarray, Alexa647 label, 635/667 nm fluorescence, artefact control for SMM control protein annotation, profiling panel (AID 1118); conditions: BSA-A647 binding, fluorescence 635 nm, higher = more signal;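 note: score merges 667 nm emission intensity and signal-to-noise per printed compound spot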
# Albumin (Bos taurus), sequence (P02769 whole entry, looked up): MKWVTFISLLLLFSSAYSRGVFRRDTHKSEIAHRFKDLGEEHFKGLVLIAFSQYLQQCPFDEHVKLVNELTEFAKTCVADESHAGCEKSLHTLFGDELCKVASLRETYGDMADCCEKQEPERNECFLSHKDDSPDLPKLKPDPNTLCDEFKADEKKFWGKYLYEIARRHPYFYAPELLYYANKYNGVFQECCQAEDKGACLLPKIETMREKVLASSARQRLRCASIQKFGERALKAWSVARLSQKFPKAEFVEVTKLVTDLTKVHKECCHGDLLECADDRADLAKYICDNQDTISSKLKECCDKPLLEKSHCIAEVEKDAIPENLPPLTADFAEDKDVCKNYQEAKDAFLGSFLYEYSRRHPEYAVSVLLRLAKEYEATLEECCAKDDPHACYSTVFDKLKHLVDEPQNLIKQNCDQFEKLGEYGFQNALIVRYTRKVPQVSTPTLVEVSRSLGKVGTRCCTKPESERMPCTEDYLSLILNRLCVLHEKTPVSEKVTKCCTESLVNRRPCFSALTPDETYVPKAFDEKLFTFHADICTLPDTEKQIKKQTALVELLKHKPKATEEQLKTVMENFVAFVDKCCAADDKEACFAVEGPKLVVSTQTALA
# [11] = probe aXIP binding to arrayed compounds – biochemical, NeuroSMM set, 635/667 nm fluorescence, primary screen (AID 1119); conditions: small-molecule microarray, higher = more signal, called active from +8 up or from −8 down;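 note: probe is the protein aXip251-270 applied at 1 µg/mL to compound-printed slides; binding of probe to printed compounds measured as 667 nm fluorescence plus signal to noise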
# [12] = probe aNOTCH3 binding on compound microarray – biochemical, small-molecule microarray, 635/667 nm fluorescence, primary screen (AID 1120); conditions: higher = more signal;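 note: probe is a biotin-tagged antibody raised against NOTCH3 rather than NOTCH3 protein; score merges spot fluorescence near 667 nm with spot signal to noise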
# [13] = probe aNOTCH2 binding on compound microarray – biochemical, small-molecule microarray, 635/667 nm fluorescence, primary screen (AID 1121); conditions: higher = more signal;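 note: score merges feature fluorescence read at 667 nm with its signal to noise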
# [14] = target: Carbonic anhydrase 2 (Homo sapiens) (UniProt P00918); experiment: compounds binding carbonic anhydrase 2 – biochemical, small-molecule microarray, Alexa647-labelled CAII, profiling panel (AID 1122); conditions: CAII-A647 binding fluorescence, higher = more signal
# [15] = COS7 lysate on small-molecule microarray, probe aHis, 635 nm (AID 1123); conditions: COS7 cell lysate, fluorescence, higher = more signal;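 note: z-score combines 667nm fluorescence intensity with signal-to-noise per printed compound spot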
# [16] = probe aLAP1 signal on lysate-treated microarray – cell lysate, small-molecule microarray, COS7 lysate, primary screen (AID 1124); conditions: probe aLAP1, fluorescence, higher = more signal;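 note: lysate comes from COS7 cells expressing LAP1 and is applied at 0.3 µg/mL; score merges spot fluorescence near 667 nm with signal-to-noise over triplicate slides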
# Sam68 (KHDRBS1) = experiment: compounds binding KHDRBS1 protein – biochemical, small-molecule microarray, 635 nm fluorescence, primary screen (AID 1125); conditions: higher = more signal;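 note: score merges 667 nm channel intensity with signal to noise over triplicate slides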
# [17] = system: Chordin-like protein 2 (CHRDL2); experiment: compounds binding chordin-like 2 – biochemical, small-molecule microarray, 635 nm fluorescence, primary screen (AID 1126); conditions: fluorescence 635 nm, higher = more signal;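 note: printed compound slides probed with Chrdl2 protein at 4 µg/mL for 1 h at 4 C; score merges 667 nm emission intensity with signal to noise over three replicate slides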
# [18] = target: Concanavalin-A (Canavalia ensiformis) (UniProt P02866); experiment: compounds binding concanavalin A lectin – biochemical, small-molecule microarray, Alexa647 label, 635 nm, artefact control for SMM control protein annotation, primary screen (AID 1127); conditions: ConA-A647 binding fluorescence, higher = more signal;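 note: z combines 667 nm emission intensity with signal-to-noise across three replicate slides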
# Concanavalin-A (Canavalia ensiformis), sequence (P02866 whole entry, looked up): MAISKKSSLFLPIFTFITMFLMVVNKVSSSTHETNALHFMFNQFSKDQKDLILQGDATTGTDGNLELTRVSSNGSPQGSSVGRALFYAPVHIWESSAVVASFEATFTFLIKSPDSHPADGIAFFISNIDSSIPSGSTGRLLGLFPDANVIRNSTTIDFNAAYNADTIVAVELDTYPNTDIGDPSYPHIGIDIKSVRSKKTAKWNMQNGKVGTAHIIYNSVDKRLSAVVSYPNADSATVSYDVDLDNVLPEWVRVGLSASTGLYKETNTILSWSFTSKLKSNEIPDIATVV
SMILES,composite z-score [1],z-score [2],composite z-score [3],composite z-score [4],composite z-score [5],composite z-score [6],composite z-score [7],composite z-score [8],composite z-score [9],composite z-score [10],composite z-score (Albumin (Bos taurus)),composite Z-score [11],composite z-score [12],composite z-score [13],composite z-score [14],composite z-score [15],composite z-score [16],composite z-score (Sam68 (KHDRBS1)),composite z-score [17],composite z-score [18]
CO[C@@H]1C=CCC(=O)N[C@@H](C)C(=O)OC[C@@H](OC)[C@H](C)C=CCC(=O)OC[C@H]1C,-0.669,0.388,1.48,-1.14,-1.96,-0.152,-0.0035,0.109,0.037,0.373,-1.01,0.914 (inactive),-0.0967,-0.123,-0.689,-1.2,0.0645,0.451,1.49,-1.09
CCN1C(=O)[C@H]2[C@H]3[C@H](O)[C@H](O)CC(=NOCC[C@@H]4C=C[C@H](OC(C)=O)[C@@H](COC(C)=O)O4)[C@@H]3CC[C@H]2C1=O,-0.263,-1.04,0.736,-0.207,-0.225,0.0102,0.0899,0.029,-0.359,0.391,0.541,0.501 (inactive),-0.149,-0.12,0.385,0.305,0.256,0.214,0.63,0.544
C[C@@H]1CC[C@H]2C(=O)N3[C@@H](CC[C@@H](C)[C@@H]3c3ccc(Br)cc3)C(=O)N2[C@H]1c1ccc(Br)cc1,-0.0146,-1.82,0.31,-0.209,-0.188,-0.105,-0.138,-0.113,0.08,0.371,0.213,-0.119 (inactive),0.0462,0.224,-0.161,0.246,-0.0873,0.31,0.391,0.344
O=C1[C@H]2[C@H]3[C@H](O)[C@H](O)CC(=NOC[C@@H](O)COCc4ccco4)[C@@H]3CC[C@H]2C(=O)N1c1cccc(Oc2ccccc2)c1,-0.645,-0.739,0.103,0.0705,-0.511,-0.0758,-0.289,-0.29,-0.0841,0.534,-0.407,-0.352 (inactive),-0.147,-0.22,-0.0803,-0.704,-0.0713,-1.43,0.381,0.391
CO[C@H]1COC(=O)[C@H](CCSC)NC(=O)CC=C[C@@H](C)[C@H](OC)COC(=O)[C@@H](OCc2ccccc2)C=C[C@@H]1C,0.176,-1.4,0.753,-0.841,-1.69,-0.159,-0.221,-0.483,0.0829,-0.531,-0.798,1.04 (inactive),-0.043,-0.153,-0.173,-0.919,0.0916,0.835,1.45,-0.257
O=C1C=C[C@@H](O)[C@@H]2[C@@H]3C(=O)N(Cc4ccccc4)C(=O)[C@@H]3CC[C@@H]12,0.248,0.493,0.527,-0.133,-0.457,-0.0758,-0.283,-0.213,0.476,0.332,0.22,-0.5 (inactive),0.21,-0.132,-0.0331,0.556,-0.139,0.0888,0.482,0.619
COC(=O)[C@H](C)NC(=O)CCC1CC(OC(=O)NCCc2ccc(F)cc2)CC2(CCCC(COC(=O)NCc3ccccc3)O2)O1 (stereo not given in full),1.32,-1.18,0.816,0.516,-0.796,-0.141,-0.221,-0.384,0.708,0.574,0.431,0.0852 (inactive),-0.0511,-0.208,0.266,0.253,-0.0955,1.31,0.774,0.619
CCOC(=O)[C@H](Cc1ccccc1)NC(=O)CCC1CC(OC(=O)NCc2ccc3c(c2)OCO3)CC2(CCCC(COC(=O)NCCOC)O2)O1 (stereo not given in full),1.36,-1.08,0.545,0.353,-0.194,-0.124,-0.153,-0.0524,0.609,0.591,-0.756,0.0786 (inactive),0.163,-0.0785,0.134,0.577,-0.172,1.3,0.379,1.06
CO[C@H]1COC(=O)[C@H](C)COC(=O)[C@@H](OCc2ccccc2)C=C[C@@H]1C,-0.0848,-0.0886,0.328,-0.46,-0.726,-0.123,-0.0769,-0.379,-0.149,-0.281,0.0996,0.976 (inactive),-0.141,-0.12,-0.342,-0.051,-0.181,0.207,0.225,0.233
C=C(C)C(=O)OC[C@H]1CN2[C@@H](CC[C@@H](C)[C@@H]2c2ccc(Br)cc2)C(=O)O1,0.33,1.25,0.373,-0.562,-0.395,-0.178,-0.0553,-0.353,-0.273,0.534,-0.625,0.27 (inactive),-0.0362,-0.104,0.079,0.379,0.318,0.428,0.698,-0.426
CC(C)CN1CCc2nc(-c3ccccc3)c3c(c2C1)CO[C@@H](C)C3,1.01,-0.791,0.881,0.566,0.32,-0.0285,0.0751,-0.149,0.152,0.365,0.729,-0.548 (inactive),0.0636,0.0341,0.465,0.798,0.0322,1.29,0.53,1.11
